OPRM1-OPRD1 inv – inverse agonists of human mu-delta opioid receptor heterodimerization; AID 504357; P35372+P41143; 340,000 compounds, 0.21% hits; cell-based MOR-DOR heterodimer luminescence, inverse agonism; inhibition, % at 9.3 µM; in the data active = inhibition above about 22%, passing the limit was not always enough
Target sequence (P35372 whole entry, looked up): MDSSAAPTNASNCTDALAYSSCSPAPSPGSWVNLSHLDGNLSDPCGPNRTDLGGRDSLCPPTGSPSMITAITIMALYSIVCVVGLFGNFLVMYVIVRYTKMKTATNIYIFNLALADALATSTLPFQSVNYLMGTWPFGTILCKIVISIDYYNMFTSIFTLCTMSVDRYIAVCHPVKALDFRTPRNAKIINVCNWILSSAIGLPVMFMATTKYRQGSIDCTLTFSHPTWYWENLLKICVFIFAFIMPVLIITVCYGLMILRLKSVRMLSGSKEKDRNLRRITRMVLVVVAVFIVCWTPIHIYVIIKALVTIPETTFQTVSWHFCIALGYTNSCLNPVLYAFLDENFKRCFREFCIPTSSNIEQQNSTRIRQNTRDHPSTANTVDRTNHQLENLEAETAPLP
Target sequence (P41143 whole entry, looked up): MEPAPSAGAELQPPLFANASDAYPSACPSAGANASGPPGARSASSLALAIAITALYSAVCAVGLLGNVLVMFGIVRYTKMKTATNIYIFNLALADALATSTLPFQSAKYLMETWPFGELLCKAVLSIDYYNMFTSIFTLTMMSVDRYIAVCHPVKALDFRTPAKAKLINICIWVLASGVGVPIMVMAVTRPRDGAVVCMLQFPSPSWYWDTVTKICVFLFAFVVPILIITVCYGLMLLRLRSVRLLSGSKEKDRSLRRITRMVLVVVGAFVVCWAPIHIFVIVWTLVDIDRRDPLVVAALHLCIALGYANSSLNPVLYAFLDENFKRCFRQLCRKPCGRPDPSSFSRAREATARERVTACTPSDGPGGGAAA
HTR5A inv ag – inverse agonist of human HTR5A in OPRM1-OPRD1 counter-screen | HTR5A cell line, luminescence, inverse agonism | inhibition, % at 9.3 µM | 340,000 compounds, 0.083% hits; in the data active = inhibition mostly above about 23%, no sharp cut-off; inactive = mostly below about 18%
HTR2A ag – mouse HTR2A agonism via beta-arrestin recruitment | activation, % at 7.6 µM | P35363 | 360,000 compounds, 0.66% hits | CHO-K1 mHTR2A beta-arrestin complementation, luminescence; percent of 30 µM serotonin response;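 active = activation above a run cutoff, the mean activation of all tested compounds plus 3 SD, cut at about 14% in these data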
OPRM1-OPRD1 ag – OPRM1-OPRD1 heterodimerization agonism. P35372+P41143. cells, luminescence. activation, % at 9.3 µM. 340,000 compounds, 0.3% hits
HTR5A ag ctr – activates human HTR5A in OPRM1-OPRD1 agonist counter-screen; P47898; HTR5A agonist assay, luminescence, cell-based; activation, % at 9.3 µM; 340,000 compounds, 0.61% hits; in the data active = activation mostly above about 9.5%, no sharp cut-off; inactive = mostly below about 7.6%
OPRM1-D1 ag cf – OPRM1-OPRD1 heterodimer agonism, confirmation. shares compounds with OPRM1-OPRD1 ag. cells, MOR-DOR heterodimerization, luminescence complementation. activation, % at 9.3 µM. 830 compounds, 45% hits. AID 504904
HTR5A ag ctr2 – HTR5A agonism, opioid heterodimer counter-screen; shares compounds with OPRM1-OPRD1 ag; HTR5A agonist counterscreen, cell luminescence; activation, % at 9.3 µM; 830 compounds, 8% hits; AID 504905; in the data active = activation above about 17%
Numbers stand for hits. Hits are enriched below; roughly 1.6% of the tested compounds scored in any of these assays. Cut-off read from the data, not from the text of the source, unless noted: active = activation above about 18%; inactive = the rest.

`O=C(C(=O)N1CCN(C/C=C/c2ccccc2)CC1)c1ccccc1` gave HTR2A ag inactive.
Screening CCCS(=O)(=O)NC(=O)C1(C)CCN(C(=O)c2ccc(OC)c(F)c2)C1 (stereo not drawn) returned HTR2A ag inactive.
COCCNC(=O)C1(C)CCCN(C(=O)c2ccc(C#N)cc2)C1 (stereo not drawn) was read as HTR2A ag inactive.
O=C(Nc1cccnc1)c1cc2c(s1)-c1ccccc1OC2 was read as OPRM1-OPRD1 inv inactive, HTR5A inv ag inactive, HTR2A ag inactive, OPRM1-OPRD1 ag inactive and HTR5A ag ctr inactive.
Screening COc1ccc(CNC(=O)C2(C)Cc3c(-c4cccc(NC(C)=O)c4)ccnc3O2)cc1OC (stereo not drawn) returned HTR2A ag inactive.
Screening COc1ccc(C(C)C)cc1-c1cccc2nncn12 returned HTR2A ag inactive.
CN(C)C(CNC(=S)Nc1cccc(Cl)c1)c1ccccc1 (stereo not drawn) was read as OPRM1-OPRD1 inv inactive, HTR5A inv ag inactive, HTR2A ag inactive, OPRM1-OPRD1 ag 357, HTR5A ag ctr inactive, OPRM1-D1 ag cf 421 and HTR5A ag ctr2 inactive.
For CCCCNC(=O)C[C@@H]1C[C@@]2(C(=O)OC)CCCCC=C2N(CCC2=CCCCC2)C1=O the results were HTR2A ag inactive.
Screening NC(N)=N/N=C/c1ccc(OCc2ccccc2Cl)cc1 returned OPRM1-OPRD1 inv inactive, HTR5A inv ag inactive, HTR2A ag inactive, OPRM1-OPRD1 ag 22, HTR5A ag ctr inactive, OPRM1-D1 ag cf inactive and HTR5A ag ctr2 inactive.
`COc1ccc(NC(=O)c2cccc([N+](=O)[O-])c2)cc1` gave OPRM1-OPRD1 inv inactive, HTR5A inv ag inactive, HTR2A ag inactive, OPRM1-OPRD1 ag inactive and HTR5A ag ctr inactive.
CN(C)C(CNC(=O)c1cccc(S(=O)(=O)N(C)C)c1)c1ccccc1 (stereo not drawn) was read as OPRM1-OPRD1 inv inactive, HTR5A inv ag inactive, HTR2A ag inactive, OPRM1-OPRD1 ag 33, HTR5A ag ctr inactive, OPRM1-D1 ag cf inactive and HTR5A ag ctr2 26.
For COc1ccc(NC(=O)COc2ccccc2C(=O)NCC(c2ccccc2)N(C)C)cc1Cl (stereo not drawn) the results were OPRM1-OPRD1 inv inactive, HTR5A inv ag inactive, HTR2A ag inactive, OPRM1-OPRD1 ag 64, HTR5A ag ctr inactive, OPRM1-D1 ag cf 62 and HTR5A ag ctr2 inactive.
Screening CN=c1scc(-c2ccccc2F)n1/N=C/c1ccc(O)c(O)c1O returned OPRM1-OPRD1 inv inactive, HTR5A inv ag inactive, HTR2A ag inactive, OPRM1-OPRD1 ag 18, HTR5A ag ctr inactive, OPRM1-D1 ag cf inactive and HTR5A ag ctr2 inactive.
Screening CCOC(=O)C1(CCc2ccccc2)CCN(Cc2ccccn2)CC1 returned OPRM1-OPRD1 inv inactive, HTR5A inv ag inactive, HTR2A ag inactive, OPRM1-OPRD1 ag inactive and HTR5A ag ctr inactive.
For COc1ccc(C2C(C#N)=C(N)N(c3sc4c(c3C#N)CCCC4)C3=C2C(=O)CC(C)(C)C3)cc1 (stereo not drawn) the results were OPRM1-OPRD1 inv inactive, HTR5A inv ag inactive, HTR2A ag inactive, OPRM1-OPRD1 ag 88, HTR5A ag ctr inactive, OPRM1-D1 ag cf 211 and HTR5A ag ctr2 inactive.
For NC(=O)c1c(NC(=O)c2ccccc2C(=O)O)sc2c1CCCC2 the results were OPRM1-OPRD1 inv inactive, HTR5A inv ag inactive, HTR2A ag inactive, OPRM1-OPRD1 ag inactive and HTR5A ag ctr inactive.
Screening CSc1ccc(OC2(C)CCN(Cc3ccc(C(C)C)cc3)C2)cc1 (stereo not drawn) returned HTR2A ag inactive.
COc1ccc(C(CNC(=O)c2ccc3c(c2)OCCO3)N(C)C)cc1 (stereo not drawn) was read as OPRM1-OPRD1 inv inactive, HTR5A inv ag inactive, HTR2A ag inactive, OPRM1-OPRD1 ag 132, HTR5A ag ctr inactive, OPRM1-D1 ag cf 148 and HTR5A ag ctr2 inactive.
For CN(C)C(CNC(=O)c1cccc(S(=O)(=O)Nc2ccc(SC(F)F)cc2)c1)c1ccccc1 (stereo not drawn) the results were OPRM1-OPRD1 inv inactive, HTR5A inv ag inactive, HTR2A ag inactive, OPRM1-OPRD1 ag 38, HTR5A ag ctr inactive, OPRM1-D1 ag cf inactive and HTR5A ag ctr2 inactive.
`Cn1c(SCC(=O)c2ccc3c(c2)NC(=O)CO3)nc2ccccc21` gave OPRM1-OPRD1 inv inactive, HTR5A inv ag inactive, HTR2A ag inactive, OPRM1-OPRD1 ag 38, HTR5A ag ctr inactive, OPRM1-D1 ag cf 25 and HTR5A ag ctr2 inactive.
Screening COc1ccccc1NS(=O)(=O)c1cccc(C(=O)NC2CCN(Cc3ccccc3)CC2)c1 returned OPRM1-OPRD1 inv inactive, HTR5A inv ag inactive, HTR2A ag inactive, OPRM1-OPRD1 ag 20, HTR5A ag ctr inactive, OPRM1-D1 ag cf inactive and HTR5A ag ctr2 inactive.
`Nc1c(NCCN2CCCCC2)c2ccccc2oc1=O` gave OPRM1-OPRD1 inv inactive, HTR5A inv ag inactive, HTR2A ag inactive, OPRM1-OPRD1 ag 53, HTR5A ag ctr inactive, OPRM1-D1 ag cf inactive and HTR5A ag ctr2 inactive.
COc1cccc(-c2cnc(C(O)c3ccc(CN4CCCC4)cc3)[nH]2)c1 (stereo not drawn) was read as HTR2A ag inactive.
Screening O=C(C[C@H]1C[C@H](C(=O)N2CCOCC2)[C@@]2(CCC3CCCC3)c3[nH]c4ccc(Cl)cc4c3CCN2C1=O)NCC12CC3CC(CC(C3)C1)C2 returned OPRM1-OPRD1 inv inactive, HTR5A inv ag inactive, HTR2A ag inactive, OPRM1-OPRD1 ag inactive and HTR5A ag ctr inactive.
For CCOC(=O)C1(CCCc2ccccc2)CCN(C(=O)CCc2cnn(C)c2)CC1 the results were OPRM1-OPRD1 inv inactive, HTR5A inv ag inactive, HTR2A ag inactive, OPRM1-OPRD1 ag inactive and HTR5A ag ctr inactive.
`COc1ccc(C2C(C#N)=C3NC(=O)c4c(sc5c4CCCCC5)N3C3=C2C(=O)CC(C)(C)C3)cc1` (stereo not drawn) gave OPRM1-OPRD1 inv inactive, HTR5A inv ag inactive, HTR2A ag inactive, OPRM1-OPRD1 ag inactive and HTR5A ag ctr inactive.
Cc1c(C(=O)NCc2ccccc2C(F)(F)F)sc(=O)n1Cc1ccc(Cl)c(Cl)c1 was read as HTR2A ag inactive.
CC1CN(Cc2ccccc2)C(=O)NC1=O (stereo not drawn) was read as OPRM1-OPRD1 inv inactive, HTR5A inv ag inactive, HTR2A ag inactive, OPRM1-OPRD1 ag inactive and HTR5A ag ctr inactive.
`Cc1cc2oc(C(=O)N(Cc3ccccc3)C3CCS(=O)(=O)C3)c(C)c2cc1C` (stereo not drawn) gave OPRM1-OPRD1 inv inactive, HTR5A inv ag inactive, HTR2A ag inactive, OPRM1-OPRD1 ag 40, HTR5A ag ctr inactive, OPRM1-D1 ag cf 21 and HTR5A ag ctr2 inactive.
`COc1ccc(C2C(C#N)=C(N)N(c3sc4c(c3C#N)CCCC4)C3=C2C(=O)CC(C)(C)C3)cc1OC` (stereo not drawn) gave OPRM1-OPRD1 inv inactive, HTR5A inv ag inactive, HTR2A ag inactive, OPRM1-OPRD1 ag 23, HTR5A ag ctr inactive, OPRM1-D1 ag cf 31 and HTR5A ag ctr2 25.
CC(c1ccccc1)N1CCC(CNC(=S)Nc2cccc(Cl)c2)C1 (stereo not drawn) was read as OPRM1-OPRD1 inv inactive, HTR5A inv ag inactive, HTR2A ag inactive, OPRM1-OPRD1 ag 19, HTR5A ag ctr inactive, OPRM1-D1 ag cf inactive and HTR5A ag ctr2 28.

Source: PubChem BioAssay
